# In the library only some 1.3% were active in any assay of this set; here they are far more common.
# PTHR1 ag – PTHR1 (human) receptor agonism. HEK293 GP2 PTHR1 cells, GloSensor cAMP luminescence, 1 h. Potency, µM (top dose mostly 115 µM), inactives show top-dose activation, hits mostly activators. hit rate 0.075% among 410,000. AID 743266; note: potency is the fitted concentration of half-maximal effect; nearly all actives have a fitted effect of over 55% in size
# Target sequence (Q03431 whole entry, looked up): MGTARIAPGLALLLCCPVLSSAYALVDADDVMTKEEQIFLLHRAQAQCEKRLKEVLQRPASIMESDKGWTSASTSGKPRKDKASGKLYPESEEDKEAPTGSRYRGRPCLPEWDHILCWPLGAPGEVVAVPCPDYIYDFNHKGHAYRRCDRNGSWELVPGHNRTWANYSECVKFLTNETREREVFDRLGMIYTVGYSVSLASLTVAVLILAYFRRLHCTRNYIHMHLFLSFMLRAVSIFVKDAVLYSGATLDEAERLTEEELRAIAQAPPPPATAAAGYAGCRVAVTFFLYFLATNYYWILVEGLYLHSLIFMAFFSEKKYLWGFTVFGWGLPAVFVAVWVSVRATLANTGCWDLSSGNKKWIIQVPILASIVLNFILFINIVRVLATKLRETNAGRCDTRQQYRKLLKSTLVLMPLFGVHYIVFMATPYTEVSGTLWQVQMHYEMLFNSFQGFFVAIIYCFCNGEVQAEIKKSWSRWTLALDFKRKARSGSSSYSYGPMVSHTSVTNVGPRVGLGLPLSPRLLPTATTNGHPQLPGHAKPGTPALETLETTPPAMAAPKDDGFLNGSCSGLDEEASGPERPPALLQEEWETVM
#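 HEK-293-derived GP2 cells expressing PTHR1 and a GloSensor cAMP reporter, 3,000/well, plated overnight, given luciferin plus IBMX (each 0.5 mM as added) for 1 h at 37 °C, then compound for 1 h at 37 °C. Luminescence was read after 15 min at room temperature.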
# BRCA1 expr up – BRCA1 expression activation; AID 624202; Potency, µM (top dose mostly 46.1 µM), for inactives: at the top dose activation, usual class: activators; hit rate 1.1% among 380,000; MCF7-BRCA1-FFLuc reporter, luminescence, 48 h; response scale: scaled: vehicle 0%, 10 µM genistein 100%; note: potency is the fitted concentration of half-maximal effect; nearly all actives have a fitted effect of over 80% in size
#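 Compounds are tested at multiple concentrations on MCF7 BRCA1-luciferase reporter cells seeded at 2000 per well; after 48 h, a single luminescence end-point is taken and curves fitted to the normalized data.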
# IL-2 act – activates IL-2 in a cell-based reporter assay; activation, % (series mostly up to about 46 µM); IL-2 activation reporter assay, cell-based qHTS; stimulated with anti-CD3/CD4/CD28 beads; in transgenic mouse T cells; hit rate 0.065% among 360,000; in the data active = activation above about 50%; inconclusive = mostly about 30% to 49%; note: 0% is about no effect
#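 First, unstimulated transgenic mouse T cells were exposed to compound for 60 min. Next, anti-CD3/anti-CD4-coated beads with anti-CD28 were added. Finally, after 18 h at 37 degrees C, EGFP and DsRed were imaged.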
# BCR signal inh – blocks chronic active B-cell receptor signaling | hit rate 0.05% among 340,000 | Potency, µM (top dose mostly 46.1 µM), without a hit: top-dose activity change, negative = inhibition, hits mostly inhibitors | ABC-DLBCL IkBa-CBG/CBR reporter, luminescence ratio, 4 h; active = well fitted inhibition curve with a large enough effect in the signal ratio, with a control signal flat, not every such curve was filed as active; inconclusive = small, poorly fitted or top-dose-only effect, or effect the other way, or a change in a side signal; the % refers to the signal ratio;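 note: potency is the fitted concentration of half-maximal effect; plate controls were basal doxycycline-induced cells for no effect and cells given 10 µM MG132 for full effect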
#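 TMD8 human ABC-DLBCL cells with doxycycline-inducible IκBα–green luciferase fusion and unfused red luciferase, in 0.5% FBS medium; compounds up to 46 uM, 4 h at 37C. Green/red luminescence ratio, filter-overlap corrected, fitted to concentration-response curves.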
# TCR act – activators of T cell receptors. Potency, µM (doses to about 9.22 µM), inactives show top-dose activation of IL-2 secretion, hits mostly activators. primary human leukocytes, anti-CD3, IL-2 HTRF, 48 h. 330,000 tested, under 10 active; note: % of control where 0% means no effect
#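 Primary human leukocytes were stimulated with a-CD3 beads plus compounds for 48 hr without co-stimulation; secreted IL-2 was quantified by HTRF using a-IL-2-K (europium cryptate) and a-IL-2-d2, excited at 320nm with acceptor emission read at 665nm.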
# Mito fusion act – blocks mitochondrial division or promotes mitochondrial fusion. S. cerevisiae fusion-defective mutant growth rescue, CellTiterGlo 48 h. Potency, µM (titrated, usually from 46.1 µM), for inactives: at the highest dose growth rescue (activation), usual class: activators. hit rate 0.23% among 320,000. AID 485298; note: potency is the fitted concentration of half-maximal effect; % of control where 0% means no effect; nearly all actives have a fitted effect of over 45% in size
#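 Luminescent cell viability in 1536-well qHTS format served as the measure of rescued growth in ts fusion-mutant S. cerevisiae cultured on non-fermentable YPEG for 48 hours at 37C.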
# Starred values were filed as active, the others as inactive; i = inactive; u = inconclusive; x = not tested or not shown; [ ] = another dose, or the depositor's remark. Unless noted, calls come from the whole dose curve; as a rule, active = well fitted curve in the direction sought with a large enough effect; inconclusive = small, poorly fitted or top-dose-only effect, or another doubt; inactive = no such curve, though single readings can be large; an effect the other way counts as inactive or inconclusive.
SMILES,PTHR1 ag,BRCA1 expr up,IL-2 act,BCR signal inh,TCR act,Mito fusion act
Cc1ccc(NC(=O)c2cnn3c2NC(=C2CC2)C=C3C(F)F)cc1,x,22%,x,x,x,x
CCC(C)NC(=O)c1sc2ncccc2c1-n1c(C)ccc1C (stereo not drawn),-24%,x,x,x,x,x
C=CCn1c(N)c(C(=O)Nc2ccc(C)cc2)sc1=S,-49%,1.3µM*,-2,-11%,0%,2%
COc1ccccc1NC(=O)Nc1nc(C(C)(C)C)cs1,-29%,63%,-2,u,0%,5%
COc1ccc(C(=O)N=S2CCN(C(=O)c3ccc(Cl)cc3)CC2)cc1,-18%,-9%,1,11%,4%,4%
O=[N+]([O-])c1ccc(C(c2sc3nc(-c4ccco4)nn3c2O)N2CCN(Cc3ccccc3)CC2)cc1 (stereo not drawn),i,x,x,-11%,x,x
Cc1ccc(Nc2cc(-n3cccn3)ncn2)c(C)c1,-18%,3.2µM*,-3,u,3%,1%
CCN(CC)S(=O)(=O)c1ccc(N2CCCCC2)c(NC(=O)/C(C#N)=C/c2ccc(OC)cc2)c1,i,-19%,-1,0%,1%[46.1 µM],-2%
CCOc1ccc(N(CC(=O)Nc2ccc(OC)cc2)S(C)(=O)=O)cc1,-10%,u,0,-5%,2%,0%
O=C1C=C(Nc2ccc(Cl)cc2Cl)CC(c2ccco2)C1 (stereo not drawn),-15%,0%,-6,13µM*,7%,8%
C/C(=N\Nc1nccnc1Cl)c1ccc(O)cc1,-20%,68%,7,1%,16%,-3%
CC(=O)c1ccc(NC(=S)Nc2ccc3cn[nH]c3c2)cc1,i,6.3µM*,0,u,3%,8%
CCN1C(=O)CC(N2CCN(c3ccc(C(=O)c4ccccc4)cc3)CC2)C1=O (stereo not drawn),-12%,11µM*,-4,x,1%,-10%
Cc1c(CCOC(=O)c2cccc([N+](=O)[O-])c2)sc[n+]1CC(=O)c1ccccc1,-5%,-3%,-1,u,-39%,4%
Cc1cc(NC2CCCCC2)nc(-n2nc(C)cc2C)n1,x,x,x,x,x,15µM*
COc1ccc(-c2cc(=O)oc3c(C)c(OC(C)C(C)=O)ccc23)cc1 (stereo not drawn),-41%,-17%,-2,-10%,-3%,22µM*
COc1ccc(SCCc2nnc(-c3ccccc3)o2)cc1,-13%,-2%,0,0%,-9%,9%
Cc1ccc(NC(=O)C2CCCN(S(=O)(=O)c3ccc4[nH]c(=O)ccc4c3)C2)cc1Cl (stereo not drawn),-49%,x,x,x,x,x
COc1ccc(OC)c(C2NC(=O)NC(C)=C2C(=O)Nc2ccc(F)cc2)c1 (stereo not drawn),23%,x,x,x,x,x
CCN(C(=O)CSc1cccc[n+]1[O-])C1CCCCC1,-2%,-16%,0,5%,x,x
CNc1nnc(-c2cc3cc(Cl)ccc3oc2=O)s1,-23%[57.5 µM],10µM*,-1,u,1%,3%
c1ccc(CSc2nnc(-c3ccco3)o2)cc1,i,0%,1,u,-1%,3%
COc1ccc(Nc2cc3n(c(=O)n2)CCc2cc(OC)c(OC)cc2-3)cc1,-2%,-45%,-2,u,0%,21%
CCOc1ccc(N(CC(=O)NCc2ccccc2C)S(C)(=O)=O)cc1,-83%,11µM*,2,-11%,-24%,2%
CCc1nc2oc3ccc(C)cc3c(=O)c2cc1C(=O)OC,-5%,6.3µM*,3,3%,2%,9%
SMILES,PTHR1 ag,BRCA1 expr up,IL-2 act,BCR signal inh,TCR act,Mito fusion act
Cc1ccc2c(c1)CCC2=O,x,0%,x,x,x,x
CC(C)Oc1ccc(C(=O)NC2(C(F)(F)F)NC(=O)N(CCCc3ccccc3)C2=O)cc1 (stereo not drawn),-33%,-57%,-3,-3%,-3%[46.1 µM],20µM*
O=C(c1ccco1)N1CCN(C(=O)c2cn(-c3ccccc3)nc2-c2ccccc2)CC1,-19%,53%,0,-1%,-6%,5%
CCCc1ccc2oc(C(=O)NCCc3nc(C(=O)OCC)cs3)c(C)c2c1,-40%,-8%,-1,u,-1%,8%
Cn1c2cc(B(O)O)sc2c2cnn(Cc3ccc(F)cc3F)c(=O)c21,x,x,x,u,x,9%
Cn1c2ccccc2c(=O)c2cc(NCCCN3CCOCC3)ccc21,-3%,u,0,2%,0%,x
